# Assay outcomes: PubChem BioAssay, National Center for Advancing Translational Sciences (NCATS)
# An excerpt weighted towards active compounds, which were near 7.4% of everything screened.
# Rab9 promoter act: activators of Rab9 promoter | Huh7 Rab9 promoter-luciferase reporter, luminescence, 24 h | Potency, µM (series often up to 9.22 µM), for the others: at the highest dose activation, negative = inhibition, most hits filed as activators | 320,000 tested, 2.8% active; further: % of control where 0% means no effect; nearly all actives have a fitted effect of over 60% in size
#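 Luciferase signal after 10 min detection reagent at ambient indicates Rab9 promoter upregulation; stably transfected Huh7 cells were treated 24 h with compound in DMSO at 37 °C, 5% CO2.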
# NPC1 promoter act: NPC1 promoter activation. Huh7 NPC1 promoter luciferase reporter, 24 h. Potency, µM (highest dose often 9.22 µM), for inactives: at the top dose activation, usual class: activators. 320,000 tested, 2.4% active; further: % of control where 0% means no effect; nearly all actives have a fitted effect of over 60% in size
#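 Luciferase expression driven by the NPC1 promoter was measured in stably transfected Huh7 cells after a 24 h compound incubation, using a luciferase reagent and a luminescence read.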
# p53 reactivation: mutant p53 re-activation in reporter cells; H1299 p53-A138V BP100-luciferase reporter, luminescence, 24 h; Potency, µM (series often up to 92.2 µM), inactives show at the top dose activity change, positive = activation, hits mostly activators; 320,000 tested, 0.063% active; further: % of control where 0% means no effect; nearly all actives have a fitted effect of over 45% in size
#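 H1299 (p53-null), stable ts p53-A138V + BP100-Luc; 1000 cells/well, Opti-MEM/10% FBS; cpd 4 pt, 1:5; 24 h, 37 deg C, 5% CO2; detection reagent 10 min RT; luminescence.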
# SMN2 splice up: SMN2 splice variant enhancement; HEK293 SMN2-luciferase splicing reporter, luminescence, 30-36 h; Potency, µM (top dose mostly 46.1 µM), for the others: top-dose activity change, positive = activation, usual class: activators; 210,000 tested, 2.8% active; further: % of control where 0% means no effect; nearly all actives have a fitted effect of over 55% in size
#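 HEK293 cells carry an SMN2 minigene-luciferase reporter in which exon 7 inclusion puts luciferase in frame. Cells were seeded at 2000 cells/well, attached for 10-12 hours, then exposed to compounds for 30-36 hours at 37C before ONE-Glo luminescence.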
# ELG1 genotox: induces genotoxicity in HEK293T cells with luciferase-tagged ELG1 | 330,000 tested, 1.3% active | Potency, µM (doses to about 46 µM), for the others: top-dose activity change, positive = activation, usual class: activators | HEK293T ELG1-luciferase reporter, luminescence, 16 h; further: % of control where 0% means no effect; nearly all actives have a fitted effect of over 60% in size
#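 Quantitative HTS format in 1536-well plates. HEK293T ELG1-luciferase reporter cells receive test compound and are incubated 16 hr at 37 °C, 5% CO2; ONE-Glo added, 30 min room temperature, then luminescence read.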
# FLuc counter: inhibits or activates purified firefly luciferase, miR-21 counter-screen; P08659; purified FLuc, Km substrates, luminescence inhibition; Potency, µM (highest dose often 57.5 µM), inactives show at the top dose activity change, negative = inhibition, actives largely listed as inhibitors; 360,000 tested, 6.9% active; AID 588342;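 further: plate controls were vehicle for no effect and reference inhibitor for full effect; nearly all actives have a fitted effect of over 55% in size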
# Target sequence (P08659 whole entry, looked up): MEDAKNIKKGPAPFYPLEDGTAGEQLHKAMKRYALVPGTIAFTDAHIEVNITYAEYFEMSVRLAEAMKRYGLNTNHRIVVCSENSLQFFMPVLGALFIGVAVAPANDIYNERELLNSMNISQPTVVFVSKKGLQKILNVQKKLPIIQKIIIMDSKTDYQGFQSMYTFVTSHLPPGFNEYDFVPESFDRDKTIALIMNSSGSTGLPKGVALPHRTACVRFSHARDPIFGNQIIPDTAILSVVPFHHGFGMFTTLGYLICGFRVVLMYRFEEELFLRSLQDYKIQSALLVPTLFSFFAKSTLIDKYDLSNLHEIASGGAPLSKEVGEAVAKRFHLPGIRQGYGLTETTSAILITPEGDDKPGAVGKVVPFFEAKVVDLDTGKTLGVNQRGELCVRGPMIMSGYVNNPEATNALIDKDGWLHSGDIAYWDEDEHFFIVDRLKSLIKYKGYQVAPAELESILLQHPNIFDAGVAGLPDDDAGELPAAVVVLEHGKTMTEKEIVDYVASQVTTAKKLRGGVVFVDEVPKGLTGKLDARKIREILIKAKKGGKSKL
#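 Purified P. pyralis luciferase, 10 nM final, with Km-level 10 uM D-luciferin and 10 uM ATP in 50 mM Tris acetate pH 7.5, 10 mM Mg acetate, 0.01% Tween-20, 0.05% BSA; 6-point qHTS titration about 60 µM downward; luminescence read.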
# * = called active by the depositor; ? = inconclusive; nt = not tested or not shown; [ ] = another dose, or the depositor's remark. The call rests on the fitted dose curve; in most records, active means well fitted curve in the direction sought with a large enough effect; inconclusive means small, poorly fitted or top-dose-only effect, or another doubt; inactive means no such curve, though single readings can be large; an effect the other way counts as inactive or inconclusive. Potency means the concentration at half of the fitted maximal effect.
SMILES,Rab9 promoter act,NPC1 promoter act,p53 reactivation,SMN2 splice up,ELG1 genotox,FLuc counter
Cc1cc(C(=O)Cn2nnc3ccccc3c2=O)c(C)n1-c1c(C)n(C)n(-c2ccccc2)c1=O,-7%,0%,-3%,6%,0%,1%
CC(=O)c1ccc(N2CCCCC2)c(F)c1,2%,0%,2%,nt,3%,-27%
CC(C)c1ccc(C(=O)NCc2ccc(Cl)cc2)cc1,?,14%,?,16µM*,24%,?
COc1cccc(NC2=Nc3cccc4cccc2c34)c1,-3%,-3%,17%,14%,4%,12µM*
Oc1ccc(/C=N/Nc2ccc(C(F)(F)F)cn2)cc1,3.5µM*,?,8%,16µM*,?,17µM*
CCn1nc(C(=O)NNC(=O)CCOc2cc(C)ccc2C)c2ccccc2c1=O,-1%,-4%,-1%,nt,-4%,3%
COc1ccc(CC(=O)Nc2sc3c(c2C(N)=O)CCCC3)cc1,-6%,-2%,-3%,nt,-2%,-8%
CCc1cc2c(=O)c(-c3ccc4c(c3)OCCO4)coc2c(CN2CCCCC2C)c1O (stereo not given),21%,7%,1%,nt,12%,6.7µM*
C=CCN=c1scc(-c2ccc(F)cc2)n1/N=C/c1ccccn1,?,24%,?,400%,22%,13µM*
CC(=O)Nc1ccc(-c2nc3ccccc3c(=O)o2)cc1,6%,0%,22%,nt,-1%,2.7µM*
CC(=O)NS(=O)(=O)c1ccc(NC(=O)c2oc3c(Cl)cccc3c2C)cc1,2%,-1%,-1%,nt,-1%,13µM*
Cc1ccc(/C=C/C(=O)N2CCc3ccccc32)o1,2.5µM*,2.8µM*,?,nt,8.2µM*,1.9µM*
Cc1ccc(C2=NN(C(=O)c3ccco3)C(O)(C(F)(F)F)C2)cc1 (stereo not given),-2%,-1%,-2%,nt,-2%,19µM*
CCOc1ccccc1-c1nc(-c2ccc(-c3ccccc3)nc2OCC)no1,nt,nt,nt,1%,nt,0%
Cc1ccc(/C(C#N)=C\c2ccc(N3CCOCC3)o2)cc1,3.2µM*,4µM*,-22%,13µM*,18µM*,24µM*
COC(=O)c1sccc1S(=O)(=O)N(CC(=O)NCc1ccc(C)cc1)c1ccccc1,nt,nt,nt,nt,nt,-8%
COc1ccc2nc(NCc3cccnc3)sc2c1,?,23%,8%,nt,13%,?
CC(=O)c1cccc(NC(=O)c2cc(-c3cccs3)on2)c1,1%,-2%,?,nt,?,0.85µM*
CCOC(=O)C1CCCN(S(=O)(=O)c2cc3c(cc2C)NC(=O)CO3)C1 (stereo not given),nt,nt,nt,nt,nt,6%
O=C(O)CN1C(=O)/C(=C/C=C/c2ccccc2)SC1=S,63%,?,1%,4%,0%,2.7µM*
COc1ccc(/C(N)=N/OC(=O)c2ccc(C)c([N+](=O)[O-])c2)cc1,21%,20%,29%,-2%,?,19µM*
CSc1nsc(N/N=C/c2ccccc2)c1C#N,23%,28%,13%,29%,-12%,?
Cc1ccc(C(=O)NCCc2ccncc2)cc1,?,?,8%,?,?,21µM*
COC(=O)c1ccc(NC(=O)c2cc3cc(C)ccc3n2C)cc1,nt,nt,nt,nt,nt,-9%
O=C(OC1Cc2c(O)cc(O)cc2OC1c1cc(O)c(O)c(O)c1)c1cc(O)c(O)c(O)c1 (stereo not given),nt,nt,nt,3%,nt,nt
